Experimental data: publication PMC5540273 (PLoS ONE, 2017)

These compounds were tested on PRKD3. Conditions: concentration: 1 μM, replicates: in singlicate; n = 1.
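Further: KINOMEscan kinase panel screen.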

SMILES | %Inh [%]
COc1ccc(Nc2nccc(N3CCC(NC(=O)C(C)c4ccc(Cl)cc4)CC3)n2)cc1 (stereo not drawn) [GSK1379812] | 0
CC(=O)c1c(C)c2cnc(Nc3ccc(N4CCNCC4)cn3)nc2n(C2CCCC2)c1=O | 0
Nc1nccc(-c2c(-c3ccc(F)cc3)ncn2C2CCN(Cc3ccccc3)CC2)n1 [SB-219980] | 0
Fc1ccc(-c2nc3n(c2-c2ccncc2)CCS3)cc1 [GI98581] | 20
COc1cccc(CNC(=O)NC2CCN(c3ccnc(Nc4ccc(F)cc4)n3)C2)c1 (stereo not drawn) [GSK1379723] | 14
c1ccc(-c2ccnc3[nH]ccc23)cc1 [SB-693578] | 0
Cc1ccc(NC(=O)c2ccc(Cl)cc2)cc1-c1ccc(C(=O)Nc2ccncc2)cc1 [GSK1398467] | 9
CNCc1ccc2nc(NC(=O)c3ccc(C(C)(C)C)cc3)cn2c1 | 12
COc1ccc(-c2coc3ccc(-c4nnc(C)o4)cc23)cc1 | 14
O=C(Nc1n[nH]c2nc(-c3ccco3)c(Br)cc12)C1CCN(Cc2ccccc2)C1.O=C(O)[C@H](O)[C@@H](O)C(=O)O (stereo not drawn) [SB-742034] | 18
Cc1c(Cn2c(C)c(C)n3c(=O)cc(N4CCOCC4)nc23)cccc1C(F)(F)F [GSK2328680] | 8
COC(=O)C(NC(=O)NC1CCN(c2ccnc(Nc3ccc(F)cc3)n2)C1)c1ccccc1 (stereo not drawn) [GSK1379712] | 4
Cc1ccc(NC(=O)Nc2ccc(Cl)cc2)cc1-c1ccc(C(=O)Nc2ccncc2)cc1 [GSK1398472] | 35
Cc1ccc(-c2nc(Nc3ccncc3)c3ccccc3n2)s1 [GSK189015] | 22
CC(C)c1cc(-c2ccc3c(N)n[nH]c3c2)nc(N)n1 [GSK2250882] | 0
CC(=O)c1cccc(NC(=O)NC2CCN(c3ccnc(Nc4ccc(F)cc4)n3)C2)c1 (stereo not drawn) [GSK1379710] | 9
Cc1ccccc1Cn1ccn2c(=O)cc(N3CCOCC3)nc12 [GSK2269905] | 0
CNc1nc(-c2ccc3c(N)n[nH]c3c2)cc(N2C[C@@H](C(=O)Nc3ccccc3)CC[C@H]2C)n1 [GSK2298859] | 0

SMILES | %Inh [%]
Fc1ccc(-c2nc[nH]c2-c2ccncc2)cc1 [SB-217360] | 0
Cc1cccc2c(-c3ccncn3)c(-c3ccc(F)cc3)nn12 [GW515532] | 32
COc1ccc(Nc2nccc(NCCNC(=O)Nc3cc(C)ccc3C)n2)cc1 [GSK1379899] | 11
CS(=O)(=O)CCNCc1nc(-c2ccc3ncnc(Nc4ccc(OCc5ccccc5)c(Cl)c4)c3c2)cs1.Cl [GW582764] | 100
NS(=O)(=O)c1cccc(N/C=C2\C(=O)Nc3ccc(S(=O)(=O)Cc4c(Cl)cccc4Cl)cc32)c1 [GSK398099] | 17
CC(=O)c1c(C)c2cnc(Nc3ccn(C)n3)nc2n(C2CCCC2)c1=O | 0
Cn1cncc1-c1cc2c(Nc3ccc(OCc4ccccc4)cc3)ncnc2cn1 [GW281179] | 1
COc1ccc(CSc2nnc(-c3ccc4c(c3)CCO4)o2)cc1 | 0
CN1c2ccc(-c3ccc(C(N)=O)cc3)cc2-c2[nH]ncc2S1(=O)=O | 0
CC(C)c1ccc(O)cc1Nc1ccnc2ccc(C(F)(F)F)cc12 [GW482059] | 27
O=C(Nc1n[nH]c2nc(-c3cccs3)c(Br)cc12)C1CCCC1 [SB-743341] | 23
CS(=O)(=O)CCNCc1nc(-c2ccc3ncnc(Nc4ccc5c(cnn5Cc5ccccc5)c4)c3c2)cs1.Cl.Cl [GW569716] | 0
Cl.Cl.Cl.N#Cc1ccc(CCNc2nccc(-c3cccc(CN4CCNCC4)c3)n2)cc1 [GSK2137462] | 0
Fc1ccc(-c2nn3cccc(F)c3c2-c2ccncc2)cc1 [GW475620] | 34
COc1ccc(CSc2nnc(-c3ccc4ncsc4c3)o2)cc1C(F)(F)F | 11
Cc1ccc(NC(=O)Nc2ccccc2F)cc1-c1ccc(C(=O)Nc2ccncc2)cc1 [GSK1398477] | 23
O=C1NC(=O)C(c2ccc(Cl)cc2)=C1Nc1cccc(Cl)c1 [SB-317651] | 0
CNc1nc(-c2ccc3c(N)n[nH]c3c2)cc(N2C[C@@H](C(=O)NC3CCCCC3)OC[C@H]2C)n1 [GSK2375584] | 0

Each compound was assayed on PRKG1. Conditions: concentration: 1 μM, replicates: in singlicate; n = 1.

SMILES | %Inh [%]
COc1ccc(Nc2nccc(N3CCC(NC(=O)C(C)c4ccc(Cl)cc4)CC3)n2)cc1 (stereo not drawn) [GSK1379812] | 2
CC(=O)c1c(C)c2cnc(Nc3ccc(N4CCNCC4)cn3)nc2n(C2CCCC2)c1=O | 9
Nc1nccc(-c2c(-c3ccc(F)cc3)ncn2C2CCN(Cc3ccccc3)CC2)n1 [SB-219980] | 0
Fc1ccc(-c2nc3n(c2-c2ccncc2)CCS3)cc1 [GI98581] | 39
COc1cccc(CNC(=O)NC2CCN(c3ccnc(Nc4ccc(F)cc4)n3)C2)c1 (stereo not drawn) [GSK1379723] | 0
c1ccc(-c2ccnc3[nH]ccc23)cc1 [SB-693578] | 0
Cc1ccc(NC(=O)c2ccc(Cl)cc2)cc1-c1ccc(C(=O)Nc2ccncc2)cc1 [GSK1398467] | 0
CNCc1ccc2nc(NC(=O)c3ccc(C(C)(C)C)cc3)cn2c1 | 0
COc1ccc(-c2coc3ccc(-c4nnc(C)o4)cc23)cc1 | 15
O=C(Nc1n[nH]c2nc(-c3ccco3)c(Br)cc12)C1CCN(Cc2ccccc2)C1.O=C(O)[C@H](O)[C@@H](O)C(=O)O (stereo not drawn) [SB-742034] | 0
Cc1c(Cn2c(C)c(C)n3c(=O)cc(N4CCOCC4)nc23)cccc1C(F)(F)F [GSK2328680] | 5
COC(=O)C(NC(=O)NC1CCN(c2ccnc(Nc3ccc(F)cc3)n2)C1)c1ccccc1 (stereo not drawn) [GSK1379712] | 0
Cc1ccc(NC(=O)Nc2ccc(Cl)cc2)cc1-c1ccc(C(=O)Nc2ccncc2)cc1 [GSK1398472] | 8
Cc1ccc(-c2nc(Nc3ccncc3)c3ccccc3n2)s1 [GSK189015] | 12
CC(C)c1cc(-c2ccc3c(N)n[nH]c3c2)nc(N)n1 [GSK2250882] | 24
CC(=O)c1cccc(NC(=O)NC2CCN(c3ccnc(Nc4ccc(F)cc4)n3)C2)c1 (stereo not drawn) [GSK1379710] | 0
Cc1ccccc1Cn1ccn2c(=O)cc(N3CCOCC3)nc12 [GSK2269905] | 19
CNc1nc(-c2ccc3c(N)n[nH]c3c2)cc(N2C[C@@H](C(=O)Nc3ccccc3)CC[C@H]2C)n1 [GSK2298859] | 18

SMILES | %Inh [%]
Fc1ccc(-c2nc[nH]c2-c2ccncc2)cc1 [SB-217360] | 18
Cc1cccc2c(-c3ccncn3)c(-c3ccc(F)cc3)nn12 [GW515532] | 8
COc1ccc(Nc2nccc(NCCNC(=O)Nc3cc(C)ccc3C)n2)cc1 [GSK1379899] | 18
CS(=O)(=O)CCNCc1nc(-c2ccc3ncnc(Nc4ccc(OCc5ccccc5)c(Cl)c4)c3c2)cs1.Cl [GW582764] | 0
NS(=O)(=O)c1cccc(N/C=C2\C(=O)Nc3ccc(S(=O)(=O)Cc4c(Cl)cccc4Cl)cc32)c1 [GSK398099] | 0
CC(=O)c1c(C)c2cnc(Nc3ccn(C)n3)nc2n(C2CCCC2)c1=O | 0
Cn1cncc1-c1cc2c(Nc3ccc(OCc4ccccc4)cc3)ncnc2cn1 [GW281179] | 8
COc1ccc(CSc2nnc(-c3ccc4c(c3)CCO4)o2)cc1 | 0
CN1c2ccc(-c3ccc(C(N)=O)cc3)cc2-c2[nH]ncc2S1(=O)=O | 0
CC(C)c1ccc(O)cc1Nc1ccnc2ccc(C(F)(F)F)cc12 [GW482059] | 15
O=C(Nc1n[nH]c2nc(-c3cccs3)c(Br)cc12)C1CCCC1 [SB-743341] | 4
CS(=O)(=O)CCNCc1nc(-c2ccc3ncnc(Nc4ccc5c(cnn5Cc5ccccc5)c4)c3c2)cs1.Cl.Cl [GW569716] | 0
Cl.Cl.Cl.N#Cc1ccc(CCNc2nccc(-c3cccc(CN4CCNCC4)c3)n2)cc1 [GSK2137462] | 0
Fc1ccc(-c2nn3cccc(F)c3c2-c2ccncc2)cc1 [GW475620] | 34
COc1ccc(CSc2nnc(-c3ccc4ncsc4c3)o2)cc1C(F)(F)F | 0
Cc1ccc(NC(=O)Nc2ccccc2F)cc1-c1ccc(C(=O)Nc2ccncc2)cc1 [GSK1398477] | 8
O=C1NC(=O)C(c2ccc(Cl)cc2)=C1Nc1cccc(Cl)c1 [SB-317651] | 3
CNc1nc(-c2ccc3c(N)n[nH]c3c2)cc(N2C[C@@H](C(=O)NC3CCCCC3)OC[C@H]2C)n1 [GSK2375584] | 1
